# Test results as given in PubChem BioAssay (NCI).
# This is part of a sample that, as a whole, favours compounds with a hit. Of some 83,000 tested, about 20% had one in any assay.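 Cells were grown in 96-well plates and exposed to the test compound at a single concentration for 48 hours; results are reported as percent growth, with values below 10 considered active.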 Unmarked numbers belong to inactive results. Calls of active or inactive are those of the source.
# What was measured:
# Experiment in all cases: NCI-60 one-dose screen, 48 h (100 = growth as untreated, 0 = no growth, -100 = all killed)
# Settings in all cases: 10 µM unless noted
# DU-145 prostate = system: DU-145 prostate
# K-562 leukemia = system: K-562 leukemia
# MALME-3M melanoma = system: MALME-3M melanoma
# MDA-MB-231 breast = system: MDA-MB-231 breast
# RXF 393 renal = system: RXF 393 renal
# SF-268 CNS = system: SF-268 CNS
# SF-295 CNS = system: SF-295 CNS
# SF-539 CNS = system: SF-539 CNS
# UACC-257 melanoma = system: UACC-257 melanoma
# M14 melanoma = system: M14 melanoma
Structure (SMILES),growth (DU-145 prostate),growth (K-562 leukemia),growth (MALME-3M melanoma),growth (MDA-MB-231 breast),growth (RXF 393 renal),growth (SF-268 CNS),growth (SF-295 CNS),growth (SF-539 CNS),growth (UACC-257 melanoma),growth (M14 melanoma)
COc1cc2nc(-c3ccc(Cl)cc3)cc(OCCCN3CCCC3)c2cc1OC,41.7%,21.1%,50%,21.5%,42.8%,54.5%,-17% (active),42.6%,31.7%,-29.7% (active)
COc1cccc(C(=O)NNc2nc(Cl)nc(N3CCN(C(c4ccccc4)c4ccccc4)CC3)n2)c1,101%,-34.7% (active),84.1%,59%,78.4%,99.3%,96.3%,90.8%,88.4%,45.4%
CCc1ccc(CNc2ccc(N3CCOCC3)c(C(=O)O)c2)cc1,105%,111%,101%,114%,121%,95.6%,103%,100%,106%,99.7%
CCCCOc1ccc(/C=N/Nc2cc(C)nc3ccc(Br)cc23)cc1,16.4%,-2.5% (active),-66.9% (active),48.5%,-72% (active),88.3%,-80.3% (active),-79.3% (active),96.3%,4.9% (active)
O=C(/C=C(/C=C/c1csc2ccccc12)OB(F)F)/C=C/c1csc2ccccc12,28.5%,23.2%,9.2% (active),2.45% (active),-28.4% (active),5.79% (active),87%,40.8%,57.7%,8.88% (active)
O=C(CCN1CCCC1)Nc1ccc2c(NCCc3ccccc3)c3ccccc3nc2c1,-23.3% (active),-17.1% (active),-92.6% (active),-32.5% (active),-47.9% (active),-55% (active),-2.88% (active),-67.2% (active),-8.54% (active),-61.8% (active)
COc1cc2nc(-c3ccc(C(F)(F)F)cc3)cc(OCCCN3CCOCC3)c2cc1OC,41.5%,11.5%,45.2%,22.1%,14.5%,56.1%,-50.1% (active),46%,-16.2% (active),-56% (active)
CN1C(=O)NC(c2ccc3c(c2)OCO3)C=C1c1ccccc1 (stereo not given),94.7%,76.5%,88.4%,102%,91.2%,95.6%,98.6%,98.1%,98.5%,96.9%
O=C(Cn1c[n+](CC(=O)c2ccc(-c3ccccc3)cc2)c2ccccc21)Nc1cccc2cccnc12,36.9%,12.6%,8.16% (active),-7.75% (active),83.7%,20.3%,78.1%,23.6%,10.1%,28.1%
COc1cc(/C=C/c2cc(O)c(C(C)=O)c(O)c2)cc2c1O[C@]1(C)CC[C@@H](O)C(C)(C)[C@H]1C2,74.5%,31.6%,65.8%,37.6%,-19.4% (active),55.8%,8.72% (active),9.14% (active),76.4%,51.5%
NCCCCCCNc1cc(-c2cccc(OC(F)(F)F)c2)nc2ccc(N3CCCC3)cc12,-17.4% (active),-52.6% (active),-93.8% (active),-79.9% (active),-90.8% (active),-3.93% (active),-69.1% (active),-87.6% (active),-67.7% (active),-71.4% (active)
COc1ccccc1NC(=O)C1CC(c2ccc(F)cc2)=NO1 (stereo not given),106%,95%,100%,98.5%,97%,97.4%,96.2%,95.5%,107%,104%
COc1ccc(/C=N/NC(=O)c2cnn3c2NC(c2ccccc2)C3)cc1OC (stereo not given),81.1%,24.1%,76.4%,66%,78.2%,73.7%,36.3%,63.4%,77.9%,45.5%
Cn1nc(CC#N)c2c(=N)n(N)cnc21,106%,103%,118%,96.7%,112%,101%,95%,108%,111%,110%
COc1ccc2[nH]c(O)c(/C=c3/cc4c(c(-c5ccc(F)cc5)n3)=Nc3ccccc3-4)c2c1,76.6%,23.5%,114%,32.2%,81.5%,79.3%,86.9%,89.5%,113%,92.3%
Nc1n[nH]c2cccc(C#Cc3cccc(C(=O)Nc4cc(CN5CCOCC5)cc(C(F)(F)F)c4)c3)c12,58.9%,4.98% (active),0.564% (active),19.6%,24%,41.9%,54.6%,8.6% (active),33%,6.89% (active)
Cc1ccc(NC(=O)Cc2ccc(/C=C/C(=O)c3ncc[nH]3)cc2)cc1,16%,8.84% (active),96.3%,56.6%,52.7%,24.7%,24%,-14.8% (active),83.4%,82.5%
N#C/C(=C\c1ccccn1)c1nc2cc(Cl)ccc2s1,92.8%,48.3%,87.5%,61.3%,60.3%,68.8%,94.4%,63.1%,91.8%,89.9%
CCSCC1CC(O)(c2ccccc2)CC(c2ccc(F)cc2)O1 (stereo not given),9.94% (active),11.9%,-17.8% (active),20.6%,-5.44% (active),20%,-14.8% (active),36.5%,35.7%,5.84% (active)
COc1cc(/C=C\C(=O)O)ccc1OCc1ccccc1,103%,126%,102%,93.5%,103%,94.8%,101%,99.5%,91%,109%
O=C(O)c1ccc(-c2nn(-c3ccc(C(F)(F)F)cc3)cc2CNc2ccc(Oc3ccccc3)cc2)cc1,95.5%,65.3%,107%,91.4%,88.4%,79.5%,72.7%,89.6%,102%,84.6%
CCCCCCNC(=O)Nc1ccc2cc3ccc(NC(=O)NCCCCCC)cc3nc2c1,21.7%,-29.6% (active),-35.7% (active),-23.6% (active),-47.7% (active),-62.8% (active),-47.5% (active),-77.1% (active),72.6%,28.5%
O=C(CCN1CCCC1)Nc1ccc2c(NCCCCc3ccccc3)c3ccccc3nc2c1,-61.8% (active),-31.2% (active),-88.7% (active),-74.9% (active),7.61% (active),-73.2% (active),43.4%,-70.3% (active),-60.8% (active),-72.6% (active)
Cc1ccccc1NS(=O)(=O)c1cccc(C(=O)Nc2ccc(Br)cc2)c1,57.8% [25 µM],23.1% [25 µM],18% [25 µM],56% [25 µM],60.7% [25 µM],36.5% [25 µM],19.7% [25 µM],57.3% [25 µM],27.4% [25 µM],35.5% [25 µM]
CCCC/C=N/NC(=S)NCc1ccccc1,106%,91.7%,97%,98.8%,106%,102%,102%,94%,91.2%,87.4%
COc1cccc(-c2nc3occn3c2-c2ccnc(NCCNS(=O)(=O)c3cccc4ccccc34)n2)c1,107%,95.1%,111%,112%,102%,96.8%,106%,109%,104%,117%
CC(=O)Nc1ccc(-c2ccc3c(c2)NC(=O)/C3=C\c2ccc[nH]2)cc1,72%,96.1%,109%,80.7%,104%,92.1%,87.2%,81.4%,119%,105%
